Assay results taken from PubChem BioAssay.
Calls of active or inactive are those of the source.

Legend:
[1] = optical density shifts of acrAB sulA E. coli – strain DRC41, OD650, 48 h, E. coli filamentation inducer project, primary screen (AID 1152); conditions: higher = more signal, called active from +8 up or from −8 down;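 note: E. coli MC1000 strain DRC41 lacking acrAB efflux pump and sulA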
[2] = probe aLefty1 binding on compound microarray – biochemical, small-molecule microarray, 635/667 nm fluorescence, primary screen (AID 1153); conditions: higher = more signal;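 note: score merges spot fluorescence with signal-to-noise ratio from the scanned slide images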
[3] = plasmodial surface anion channel blockers, osmotic lysis – cell-based, P. falciparum Indochina, OD700, 1 h, primary screen (AID 1154); conditions: P. falciparum Indochina infected RBC osmotic lysis, higher = more signal, called active from +8 up or from −8 down
[4] = plasmodial surface anion channel blockers, osmotic lysis – cell-based, P. falciparum Indochina, OD700, 2 h, primary screen (AID 1155);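 note: lysis reports solute entry through the parasite surface anion channel PSAC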; conditions: P. falciparum Indochina infected erythrocytes, higher = more signal, called active from +8 up or from −8 down
[5] = changes in parasitized red cell lysis, either direction – P. falciparum Indochina, OD700, 3 h, PSAC antagonist project, primary screen (AID 1156); conditions: P. falciparum-infected erythrocytes, osmotic lysis, higher = more signal, called active from +8 up or from −8 down
[6] = plasmodial surface anion channel blockers, osmotic lysis – cell-based, P. falciparum Indochina, OD700, 18 h, primary screen (AID 1157); conditions: P. falciparum Indochina infected erythrocytes, osmotic lysis OD700, 18 h; higher = more signal, called active from +8 up or from −8 down
[7] = S6 kinase pathway phospho-S6 level changes – cell-based, A549, cytoblot, luminescence, serum-stimulated, primary screen (AID 1158); conditions: 5 h, higher = more signal;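 note: serum-stimulated A549 lung adenocarcinoma cells; signal is phosphorylated S6 detected by cytoblot immunostaining with HRP secondary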
[8] = molecular target: NADPH oxidase 2 (Homo sapiens) (UniProt P04839); assay: compounds shifting NOX2 Amplex Red fluorescence – cell-based, HEK293-NOX2, PMA-stimulated, NOX inhibitor project, primary screen (AID 1159); conditions: 45 min, higher = more signal, called active from +8 up or from −8 down; note: test concentration not given here
Chain of NADPH oxidase 2 (Homo sapiens) (P04839 whole entry, looked up): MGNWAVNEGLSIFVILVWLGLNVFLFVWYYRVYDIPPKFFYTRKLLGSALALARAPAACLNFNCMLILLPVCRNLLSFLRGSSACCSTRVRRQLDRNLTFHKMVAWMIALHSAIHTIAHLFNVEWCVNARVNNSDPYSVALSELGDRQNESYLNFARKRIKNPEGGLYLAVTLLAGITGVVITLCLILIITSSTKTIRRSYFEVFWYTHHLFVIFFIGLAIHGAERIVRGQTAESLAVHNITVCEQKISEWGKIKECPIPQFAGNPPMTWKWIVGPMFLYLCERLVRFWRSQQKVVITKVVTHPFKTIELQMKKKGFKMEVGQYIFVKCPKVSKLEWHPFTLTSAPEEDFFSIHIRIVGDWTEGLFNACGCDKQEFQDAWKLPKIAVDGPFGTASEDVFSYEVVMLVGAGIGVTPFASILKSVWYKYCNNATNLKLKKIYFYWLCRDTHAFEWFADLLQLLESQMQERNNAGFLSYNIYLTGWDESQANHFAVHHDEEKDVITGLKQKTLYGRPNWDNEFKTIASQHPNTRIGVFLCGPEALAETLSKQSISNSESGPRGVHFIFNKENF

[9] = molecular target: NADPH oxidase 4 (Homo sapiens) (UniProt Q9NPH5); assay: compounds shifting NOX4 Amplex Red fluorescence – cell-based, HEK293-NOX4, tetracycline-induced, NOX inhibitor project, primary screen (AID 1160); conditions: HEK293-NOX4, Amplex Red H2O2 fluorescence, 45 min; higher = more signal, called active from +8 up or from −8 down
Chain of NADPH oxidase 4 (Homo sapiens) (Q9NPH5 whole entry, looked up): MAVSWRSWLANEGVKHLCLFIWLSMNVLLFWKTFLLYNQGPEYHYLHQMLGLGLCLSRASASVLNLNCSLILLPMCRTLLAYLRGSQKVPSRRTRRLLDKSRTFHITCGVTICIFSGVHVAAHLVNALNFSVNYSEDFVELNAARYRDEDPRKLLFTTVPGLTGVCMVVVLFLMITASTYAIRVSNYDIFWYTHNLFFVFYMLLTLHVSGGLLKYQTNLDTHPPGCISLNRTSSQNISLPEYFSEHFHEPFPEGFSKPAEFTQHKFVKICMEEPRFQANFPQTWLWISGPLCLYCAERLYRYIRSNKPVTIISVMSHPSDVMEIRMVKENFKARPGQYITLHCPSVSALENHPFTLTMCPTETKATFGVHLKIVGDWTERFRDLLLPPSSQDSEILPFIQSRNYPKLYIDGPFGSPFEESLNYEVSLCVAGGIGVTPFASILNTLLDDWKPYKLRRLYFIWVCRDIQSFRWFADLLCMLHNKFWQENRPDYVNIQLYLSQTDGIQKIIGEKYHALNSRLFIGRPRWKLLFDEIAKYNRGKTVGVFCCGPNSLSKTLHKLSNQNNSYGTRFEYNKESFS

[10] = molecular target: NADPH oxidase 5 (Homo sapiens) (UniProt Q96PH1); assay: compounds shifting NOX5 Amplex Red fluorescence – cell-based, HEK293-NOX5, NOX inhibitor project, primary screen (AID 1161); conditions: HEK293-NOX5, ionomycin, 45 min, higher = more signal
Chain of NADPH oxidase 5 (Homo sapiens) (Q96PH1 whole entry, looked up): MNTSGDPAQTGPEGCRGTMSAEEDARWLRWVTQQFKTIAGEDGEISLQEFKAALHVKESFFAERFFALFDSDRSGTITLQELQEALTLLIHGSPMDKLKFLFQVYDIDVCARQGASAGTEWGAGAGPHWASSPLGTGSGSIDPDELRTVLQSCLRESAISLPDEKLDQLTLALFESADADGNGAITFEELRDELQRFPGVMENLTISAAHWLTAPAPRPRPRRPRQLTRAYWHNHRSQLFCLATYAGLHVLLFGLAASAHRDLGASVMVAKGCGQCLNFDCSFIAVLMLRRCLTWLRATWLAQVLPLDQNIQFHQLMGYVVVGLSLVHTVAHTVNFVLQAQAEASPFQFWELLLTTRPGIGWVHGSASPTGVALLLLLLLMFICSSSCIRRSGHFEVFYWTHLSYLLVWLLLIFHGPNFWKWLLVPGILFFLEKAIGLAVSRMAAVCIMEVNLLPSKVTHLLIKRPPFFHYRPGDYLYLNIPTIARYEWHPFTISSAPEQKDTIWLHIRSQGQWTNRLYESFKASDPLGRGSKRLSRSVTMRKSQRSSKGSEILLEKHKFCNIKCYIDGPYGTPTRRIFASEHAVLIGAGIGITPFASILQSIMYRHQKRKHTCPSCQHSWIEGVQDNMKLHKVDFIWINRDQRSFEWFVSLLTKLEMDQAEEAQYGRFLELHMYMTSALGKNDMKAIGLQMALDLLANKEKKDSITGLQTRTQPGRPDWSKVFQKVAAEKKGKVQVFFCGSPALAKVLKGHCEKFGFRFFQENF

Row | SMILES | z-score [1] | composite z-score [2] | z-score [3] | z-score [4] | z-score [5] | z-score [6] | z-score [7] | z-score [8] | z-score [9] | z-score [10]
1 | C=CCOC(=O)[C@@H]1[C@H]2C(=O)O[C@H](c3ccccc3)[C@H](c3ccccc3)N2[C@H](c2ccc(OCCOC(=O)[C@@H]3C[C@@H]4C(=O)N[C@@H](CCCC[N+](C)(C)C)C(=O)N4[C@@H]3c3cccc(OCCO)c3)cc2)[C@@]12C(=O)Nc1ccc(I)cc12 | -0.537 (inactive) | 0.121 | 2.82 (inactive) | 2.58 (inactive) | 2.24 (inactive) | 1.01 (inactive) | -1.5 | 2.31 (inactive) | 0.862 (inactive) | 1.3
2 | COc1cc2c(cc1O)C=[N+](Cc1cccc(OC(F)(F)F)c1)CC2 | 0.272 (inactive) | -0.464 | 3.05 (inactive) | -1.25 (inactive) | -0.747 (inactive) | -2.03 (inactive) | 0.818 | -4.18 (inactive) | -2.56 (inactive) | -3.06
3 | C=C(COC)/C(=C/C[C@H](OC(=O)c1ccncc1)c1ccc(OCCO)cc1)c1cnc2ccccc2c1 | -0.469 (inactive) | 0.062 | 20 (active) | 3.18 (inactive) | 1.47 (inactive) | 0.848 (inactive) | 0.123 | -0.294 (inactive) | -0.192 (inactive) | -0.608
4 | CN(C)CCCNC(=O)[C@@]1(c2ccc([N+](=O)[O-])cc2)CC(=O)N(C2CCCCC2)[C@@H]1c1ccc(CO)cc1 | 0.0097 (inactive) | 0.0793 | 1.31 (inactive) | 0.346 (inactive) | 2.09 (inactive) | -0.0633 (inactive) | -0.0223 | 1.84 (inactive) | 1.31 (inactive) | 0.787
5 | CCOC(=O)C[C@H]1[C@H](OC(=O)Cc2ccc3c(c2)OCO3)[C@@H](NC(=O)c2ccc3ccccc3c2)c2cc(OCCCO)ccc2N1C(=O)c1ccccc1 | 1.87 (inactive) | 0.0479 | 4.03 (inactive) | 0.522 (inactive) | -0.552 (inactive) | 0.26 (inactive) | 0.0043 | -0.363 (inactive) | 0.321 (inactive) | -2.56
6 | CN(C)CCCNC(=O)[C@@]1(C)c2ccccc2C(=O)N(Cc2cc(F)cc(C(F)(F)F)c2)[C@H]1c1ccc(CO)cc1 | -0.0995 (inactive) | 0.0391 | 2.41 (inactive) | 0.159 (inactive) | 1.32 (inactive) | -0.0617 (inactive) | -0.0103 | -0.655 (inactive) | 0.835 (inactive) | 0.463
7 | O=C(NCC(F)(F)F)[C@@H]1c2ccccc2C(=O)N(C2CCCCC2)[C@H]1c1ccc(CO)cc1 | -0.36 (inactive) | -0.146 | 0.732 (inactive) | -0.243 (inactive) | 0.0266 (inactive) | 0.18 (inactive) | -0.216 | 0.292 (inactive) | -0.755 (inactive) | 0.211
8 | CN(C)C(=O)[C@@]1(Cc2ccccc2)N=C(c2ccc(OCCCO)cc2)O[C@H]1c1ccccc1N=[N+]=[N-] | 0.89 (inactive) | 0.737 | 30.4 (active) | 27.4 (active) | 2.05 (inactive) | 7.06 (inactive) | 1.33 | -1.93 (inactive) | 0.891 (inactive) | -1.22
9 | O=C1O[C@H](c2ccccc2)[C@H](c2ccccc2)N2[C@H]1[C@@H](C(=O)Nc1nc3ccccc3s1)[C@]1(C(=O)Nc3ccc(C#CC4(O)CCCCCC4)cc31)[C@H]2c1ccc(OCCO)cc1 | -0.558 (inactive) | 0.338 | 3.28 (inactive) | 1.58 (inactive) | 0.501 (inactive) | 1.67 (inactive) | -0.239 | 0.286 (inactive) | 0.11 (inactive) | -0.0468
10 | Cc1ccc(C(C)CC(O)C2C=CC3C(=O)N(C)C(=O)C3N2NC(=O)OC(C)(C)C)o1 (stereo not given) | -0.502 (inactive) | 0.196 | -0.205 (inactive) | 0.562 (inactive) | -0.168 (inactive) | 0.435 (inactive) | -0.497 | 0.347 (inactive) | -0.202 (inactive) | -0.701
11 | CN(C)C(=O)[C@]1(Cc2ccccc2N=[N+]=[N-])N=C(c2ccc(OCCCO)cc2)O[C@@H]1c1ccccc1 | 0.327 (inactive) | 0.112 | 30.2 (active) | 27.5 (active) | 2.4 (inactive) | 2.53 (inactive) | 1.38 | -0.906 (inactive) | -0.433 (inactive) | -1.67
12 | CC(C)C[C@H]1NC(=O)[C@@]23C(=O)N[C@@H](Cc4ccccc4)C2[C@H](C)[C@@]2(C)O[C@H]2C3/C=C/C/C=C\CNC(=O)[C@H](Cc2ccccc2)NC1=O (stereo not given in full) | -0.0044 (inactive) | 0.0999 | 2.14 (inactive) | -0.0365 (inactive) | 1.58 (inactive) | 0.207 (inactive) | -0.175 | 0.845 (inactive) | -0.847 (inactive) | 0.971
